The supplement of paper PMC6522484
± gives the standard deviation of the averaged measurements.

Key:
DLD1 [1] = assay: cell viability (CellTiter-Glo) relative to plate median (fraction of plate median); higher = more viable cells; conditions: 10 µM, treatment time 24 h
Summary of the method: (§1)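 Colorectal cancer cell lines stably transduced with lentiviral TCF/Wnt firefly luciferase reporters (7TFP or TCF4/Wnt) were seeded in 384-well plates. 24 h later they received kinase inhibitor library compounds at a final 10 µM for 24 h. Parallel plates were read for firefly luciferase or CellTiterGlo luminescence on a Tecan F500 reader. Each well's signal was normalised to the plate median (webcellHTS2, additive, no log transformation), and the mean of two independent replicates is reported.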

HCT116 [2] = assay: as above; conditions: 10 µM; treatment time 24 h; reporter: TCF4/Wnt
Summary of the method: as §1

SW480 [3] = assay: as above; conditions: 10 µM; treatment time 24 h; reporter: 7TFP
Summary of the method: as §1

DLD1 [4] = assay: TCF/Wnt firefly luciferase reporter signal relative to plate median (fraction of plate median); higher = higher Wnt reporter signal; conditions: 10 µM, treatment time 24 h
Summary of the method: as §1

HCT116 [5] = assay: as above; conditions: 10 µM; treatment time 24 h; reporter: TCF4/Wnt
Summary of the method: as §1

SW480 [6] = assay: as above; conditions: 10 µM; treatment time 24 h; reporter: 7TFP
Summary of the method: as §1

Structure (SMILES)	cell viability (DLD1 [1]; reporter: 7TFP)	cell viability (DLD1 [1]; reporter: TCF4/Wnt)	cell viability (HCT116 [2])	cell viability (SW480 [3])	TCF/Wnt firefly luciferase reporter signal (DLD1 [4]; reporter: 7TFP)	TCF/Wnt firefly luciferase reporter signal (DLD1 [4]; reporter: TCF4/Wnt)	TCF/Wnt firefly luciferase reporter signal (HCT116 [5])	TCF/Wnt firefly luciferase reporter signal (SW480 [6])
CS(=O)(=O)N1CCN(Cc2cc3nc(-c4cccc5[nH]ncc45)nc(N4CCOCC4)c3s2)CC1	0.998 ± 0.19	1.03 ± 0.05	1.08 ± 0.021	1 ± 0.035	0.93 ± 0.14	0.947 ± 0.16	1.16 ± 0.057	1.04 ± 0.075
C[C@H](NC(=O)/C(C#N)=C/c1cccc(Br)n1)c1ccccc1	0.579 ± 0.082	0.529 ± 0.0085	0.183 ± 0.0028	0.899 ± 0.0057	0.041 ± 0.011	0.057 ± 0.015	0.0323 ± 0.02	0.0234 ± 0.012
COc1cc(CCc2cc(NC(=O)c3ccc(N4CC(C)NC(C)C4)cc3)n[nH]2)cc(OC)c1 (stereo unspecified)	0.967 ± 0.1	0.951 ± 0.04	1.04 ± 0.058	1.07 ± 0.05	0.794 ± 0.042	0.718 ± 0.011	0.502 ± 0.34	0.93 ± 0.099
c1cncc(CN2CCC(n3ncc4c(N5CCOCC5)nc(-c5ccc6[nH]ccc6c5)nc43)CC2)c1	0.992 ± 0.17	0.9595 ± 0.005	0.858 ± 0.052	1.19 ± 0.078	0.532 ± 0.025	0.607 ± 0.042	0.897 ± 0.16	1.16 ± 0.014
CCCS(=O)(=O)Nc1ccc(F)c(C(=O)c2c[nH]c3ncc(-c4ccc(Cl)cc4)cc23)c1F [Vemurafenib (PLX4032)]	1.19 ± 0.13	0.976 ± 0.023	1.2 ± 0.05	0.878 ± 0.042	1.14 ± 0.028	0.939 ± 0.015	1.155 ± 0.0071	0.866 ± 0.11
CN(C)Cc1cccc(N/C(=C2\C(=O)Nc3cc(C(N)=O)ccc32)c2ccccc2)c1	1.15 ± 0.13	1.09 ± 0.057	1.09 ± 0.028	1.085 ± 0.0071	0.977 ± 0.23	0.982 ± 0.12	1.05 ± 0.095	1.14 ± 0.035
COc1ccc2c3n(c(=NC(=O)c4cccnc4)nc2c1OC)CCN3	1.005 ± 0.0071	0.944 ± 0.026	0.958 ± 0.028	1.04 ± 0.042	0.858 ± 0.13	1.05 ± 0.1	1.12 ± 0.13	0.67 ± 0.33
N#C/C(=C\c1ccc(O)c(O)c1)C(=O)NCc1ccccc1	0.874 ± 0.063	0.946 ± 0.031	1.08 ± 0.028	0.94 ± 0.032	0.656 ± 0.15	1.2 ± 0.13	1.1 ± 0.021	0.834 ± 0.016
CCC(=O)N1CCN(c2ccc(-n3c(=O)ccc4cnc5ccc(-c6cnc7ccccc7c6)cc5c43)cc2C(F)(F)F)CC1 [Torin 1]	0.914 ± 0.16	0.97 ± 0.013	0.827 ± 0.045	1.17 ± 0.11	0.252 ± 0.044	0.311 ± 0.049	0.44 ± 0.096	0.66 ± 0.14
COc1cc(OC)c(/C=C/S(=O)(=O)Cc2ccc(OC)c(NCC(=O)O)c2)c(OC)c1	0.988 ± 0.074	1.01 ± 0.025	0.631 ± 0.14	1.04	0.726 ± 0.011	0.772 ± 0.0014	0.198 ± 0.013	0.694 ± 0.069
Cc1[nH]c(/C=C2\C(=O)Nc3ccccc32)c(C)c1CCC(=O)O	0.941 ± 0.028	0.997 ± 0.061	1.08 ± 0.13	0.96 ± 0.044	1.93 ± 0.38	1.26 ± 0.41	1.4 ± 0.59	1.22 ± 0.16
CCn1c(-c2nonc2N)nc2c(C#CC(C)(C)O)ncc(OC[C@H]3CCCNC3)c21	0.909 ± 0.074	0.954 ± 0.065	0.805 ± 0.0057	1.04 ± 0.05	1.05 ± 0.55	1.22 ± 0.26	1.65 ± 0.41	1.39 ± 0.23
Nc1cccc(-c2cc3c(Oc4cccc(O)c4)ncnc3[nH]2)c1	1.17 ± 0.085	1.06 ± 0.078	1.05 ± 0.028	0.92 ± 0.018	0.961 ± 0.098	1.01 ± 0.014	1.28 ± 0.085	0.966 ± 0.04
COc1ccc2c(Oc3ccc(NC(=O)c4c(C)n(CC(C)(C)O)n(-c5ccccc5)c4=O)nc3)ccnc2c1	1.15 ± 0.19	1.01 ± 0.016	1.12	0.921 ± 0.08	0.92 ± 0.35	0.99 ± 0.057	1.22 ± 0.078	1.05 ± 0.078
COC(=O)Nc1ccc(-c2nc(N3CCOCC3)c3cnn(C4CCN(C(=O)OC)CC4)c3n2)cc1	1.13 ± 0.014	1.13 ± 0.028	1.105 ± 0.0071	1.11 ± 0.028	1.07 ± 0.057	0.973 ± 0.053	1.23 ± 0.12	1.11 ± 0.085
Cc1cc(Nc2cc(N3CCN(C)CC3)nc(Sc3ccc(NC(=O)C4CC4)cc3)n2)n[nH]1 [VX-680 (MK-0457, Tozasertib)]	1.12 ± 0.18	0.975 ± 0.078	1.02 ± 0.028	1.16 ± 0.021	0.773 ± 0.0014	0.776 ± 0.057	1.56 ± 0.13	1.11 ± 0.23

Structure (SMILES)	cell viability (DLD1 [1]; reporter: 7TFP)	cell viability (DLD1 [1]; reporter: TCF4/Wnt)	cell viability (HCT116 [2])	cell viability (SW480 [3])	TCF/Wnt firefly luciferase reporter signal (DLD1 [4]; reporter: 7TFP)	TCF/Wnt firefly luciferase reporter signal (DLD1 [4]; reporter: TCF4/Wnt)	TCF/Wnt firefly luciferase reporter signal (HCT116 [5])	TCF/Wnt firefly luciferase reporter signal (SW480 [6])
O=C(NCCCNc1nc(Nc2cccc(NC(=O)N3CCCC3)c2)ncc1I)c1cccs1	0.966 ± 0.19	0.97 ± 0.21	0.817 ± 0.6	1.06 ± 0.14	0.81 ± 0.0057	0.882 ± 0.32	1.06 ± 1.1	1.06 ± 0.021
CN(C)Cc1cccc(N=C(c2ccccc2)c2c(O)[nH]c3cc(C(=O)N(C)C)ccc23)c1	1.13 ± 0.057	0.947 ± 0.0014	1.13 ± 0.099	1.19 ± 0.035	0.966 ± 0.12	0.85 ± 0.061	1.11 ± 0.16	1.11 ± 0.014
Cn1cc(-c2ccc3nnc(C(F)(F)c4ccc5ncccc5c4)n3n2)cn1	1.14 ± 0.13	0.972 ± 0.11	1.16 ± 0.05	0.846 ± 0.059	1.35 ± 0.05	1.4 ± 0.32	1.25 ± 0.43	1.06 ± 0.064
N#CC(=C(/N)Sc1ccccc1N)/C(C#N)=C(\N)Sc1ccccc1N	1.08 ± 0.064	1.003 ± 0.0099	0.938 ± 0.043	1.06 ± 0.05	1.73 ± 0.11	1.27 ± 0.064	0.95 ± 0.071	1.59 ± 0.16
O=c1sn(-c2cccc3ccccc23)c(=O)n1Cc1ccccc1 [Tideglusib]	1.03 ± 0.081	0.9475 ± 0.005	1.03 ± 0.067	0.946 ± 0.0099	1.32 ± 0.035	1.17	1.285 ± 0.0071	1.11 ± 0.064
O=C(NOCC(O)CO)c1cc(Br)c(F)c(F)c1Nc1ccc(I)cc1F (stereo unspecified)	1.17 ± 0.12	0.96 ± 0.13	0.891 ± 0.047	1.19 ± 0.028	1.72 ± 0.38	1.47 ± 0.16	1.95 ± 0.47	2.33 ± 0.064
O=c1cc(-c2cccc3c2Sc2ccccc2S3)oc(N2CCOCC2)c1	1.02 ± 0.1	0.999 ± 0.03	1.11 ± 0.035	0.875 ± 0.0042	1.42 ± 0.13	1.18 ± 0.13	1.6 ± 0.4	1.18 ± 0.13
Cc1cc(CN2CCN(c3c(Br)cnc4nc(-c5ccc(N6CCN(C)CC6)cc5)[nH]c34)CC2)no1	1.09 ± 0.23	1.01 ± 0.021	1.04 ± 0.014	1.08 ± 0.057	1.42 ± 0.15	1.49 ± 0.18	1.72 ± 0.46	1.34 ± 0.4
CC(=O)Nc1nc(C)c(-c2ccc(Cl)c(S(=O)(=O)NCCO)c2)s1	0.939 ± 0.13	0.947 ± 0.0014	0.974 ± 0.051	1.1	0.9 ± 0.037	1 ± 0.08	1.09 ± 0.085	0.944 ± 0.033
NC1(Cc2ccc(Cl)cc2)CCN(c2ncnc3[nH]ccc23)CC1	1.18 ± 0.05	1.105 ± 0.0071	0.787 ± 0.073	1.02 ± 0.035	1.03 ± 0.045	0.886 ± 0.078	1.02 ± 0.32	1.01 ± 0.11
COc1ccc(S(=O)(=O)N(C(C)=O)c2ccccc2/C=C/c2cc[n+]([O-])cc2)cc1	0.982 ± 0.14	1.17 ± 0.14	0.619 ± 0.28	1.14 ± 0.085	0.725 ± 0.03	1 ± 0.14	0.278 ± 0.0071	0.7 ± 0.083
O=C(NOCC1CC1)c1ccc(F)c(F)c1Nc1ccc(I)cc1Cl	1.19 ± 0.028	1.065 ± 0.0071	1.11 ± 0.028	1.1 ± 0.11	1.2 ± 0.042	1.04 ± 0.23	0.9945 ± 0.0078	1.16 ± 0.32
COc1cc2ncnc(Nc3ccc(O)c(Br)c3)c2cc1OC	1.04 ± 0.13	0.98 ± 0.029	1.13 ± 0.28	1.01	1.11 ± 0.021	0.832 ± 0.11	1.11 ± 0.17	1.17 ± 0.014
O=c1cc(N2CCOCC2)oc2c(-c3cccc4c3sc3ccccc34)cccc12	1.01 ± 0.083	0.964 ± 0.052	1 ± 0.094	1.04 ± 0.014	1.19 ± 0.064	1.16 ± 0.17	1.73 ± 0.64	1.1 ± 0.042
CNC(=O)c1nn(C)c2c1C(C)(C)Cc1cnc(Nc3ccc(N4CCN(C)CC4)cc3)nc1-2	1.02 ± 0.2	0.941 ± 0.049	0.659 ± 0.18	1.14 ± 0.099	0.274 ± 0.088	0.3665 ± 0.0035	0.146 ± 0.022	0.845 ± 0.096
CCN1CCN(c2ccc(Nc3cc(N(C)C(=O)Nc4c(Cl)c(OC)cc(OC)c4Cl)ncn3)cc2)CC1	1.36 ± 0.18	1.06 ± 0.071	1.16 ± 0.092	0.921 ± 0.033	1.24 ± 0.11	1.06 ± 0.51	0.852 ± 0.15	0.921 ± 0.12
